Experimental data taken from PubChem BioAssay (EPA / NIEHS).
Several values for one entry are separate records, joined by “and”; a condition that tells them apart may be missing. Identical values can stand only once. Results filed as inconclusive are left out. More than one record can exist for a structure, and the calls need not agree. Activity calls are given as the source filed them. The calls were made as follows, unless noted: active = hit-call score of the fitted dose curve at least 0.9, where 1 is the maximum; inactive = score below 0.9.

Columns and labels:
[1] = read-out: Interleukin 17F (IL17F), IL17F (gene 112744); experiment: BSK_BT_xIL17F: BioMAP Diversity Plus: BT Assay for Interleukin 17F (IL17F) Biomarker Activity (AID 2284243); details: primary human B cells with PBMC
Summary of the method: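 Luminex readout of IL-17F secretion, 24 h; cells: human B cells with PBMC; positive-direction analysis, DMSO control.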

[2] = read-out: Actin alpha 1 (ACTA1), ACTA1 (gene 58); experiment: BSK_MyoF_ACTA1: BioMAP Diversity Plus: MyoF Assay for Actin alpha 1 (ACTA1) Biomarker Activity (AID 2284244); details: primary human lung fibroblasts
Summary of the method: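 alpha-SMA levels read by ELISA against DMSO baseline, 24 h post-dose, in primary human lung fibroblasts. Parallel cultures stained with 0.1% SRB after 10% TCA fixation (560 nm) to flag overt cytotoxicity.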

[3] = read-out: Interleukin 2 (IL2), IL2 (gene 3558); experiment: BSK_BT_xIL2: BioMAP Diversity Plus: BT Assay for Interleukin 2 (IL2) Biomarker Activity (AID 2284245); details: primary human B cells with PBMC
Description: BSK_BT is a cell-based, multiplexed-readout assay that uses B cell and peripheral blood mononuclear cells, a human vascular primary cell co-culture, with measurements taken at 24 hours after chemical dosing in a microplate: 96-well plate.BSK_BT_xIL2 is an assay component measured in the BSK_BT assay. It measures secreted IL-2 related to regulation of gene expression using LumineX xMAP technology.Data from the assay component BSK_BT_xIL2 was analyzed at the endpoint, BSK_BT_xIL2, in the positive analysis fitting direction relative to DMSO as the negative control and baseline of activity. Using a type of cytokine quantitation reporter, gain or loss-of-signal activity can be used to understand protein changes. To generalize the intended target to other relatable targets, this assay endpoint is annotated to the 'cytokine' intended target family, where the subfamily is 'interleukins'.
(§1) The levels of cell surface (or secreted, indicated by the prefix "s") biomarker endpoints were measured by ELISA. Overt cytotoxicity to cells in confluent adherent cultures (all systems other than the BT system) was assessed by measuring total protein levels using sulforhodamine B (SRB) staining in parallel cultures at the time of biomarker measurements, indicated as SRB endpoints. For proliferation assays for adherent cell types, individual cell types are cultured at sub-confluence and relative cell numbers quantified by SRB staining at time points optimized for each system (48 h: 3C and CASM3C systems; 72 h: BT and HDF3CGF systems; 96 h: SAg system). SRB was performed by staining cells with 0.1% SRB after fixation with 10% TCA and reading wells at 560 nm.Viability and proliferation of PBMC (T cells) was quantified by Alamar Blue reduction for the SAg and BT systems. For PBMC viability (referred to as PBMC Cytotoxicity within the assay endpoint names), cells were plated (75,000/well in a 96-well plate) and then chemical samples added for 1 h before addition of activators, SEB and TSST-1 (20 ng/mL final concentration each). Cells were incubated for 90 h. Then, Alamar Blue (20 uL/well) (Invitrogen, Cat DAL1100) was added for 6 h, and the plates were read with a fluorescence microplate reader at 546/580 nm (excitation/emission). For PBMC proliferation, cells were plated and activated as above but incubated for only 16 h prior to addition of Alamar Blue. Plates were read after 6 h.

[4] = read-out: Basic fibroblast growth factor (bFGF), FGF2 (gene 2247); experiment: BSK_MyoF_bFGF: BioMAP Diversity Plus: MyoF Assay for Basic fibroblast growth factor (bFGF) Biomarker Activity (AID 2284246); details: primary human lung fibroblasts
Description: BSK_MyoF is a cell-based, multiplexed-readout assay that uses lung fibroblasts, a human […] primary cell, with measurements taken at 24 hours after chemical dosing in a microplate: 96-well plate.BSK_MyoF_bFGF is an assay component measured in the BSK_MyoF assay. It measures bFGF antibody related to regulation of gene expression using ELISA technology.Data from the assay component BSK_MyoF_bFGF was analyzed at the endpoint, BSK_MyoF_bFGF, in the positive analysis fitting direction relative to DMSO as the negative control and baseline of activity. Using a type of binding reporter, gain or loss-of-signal activity can be used to understand protein changes. To generalize the intended target to other relatable targets, this assay endpoint is annotated to the 'growth factor' intended target family, where the subfamily is 'basic fibroblast growth factor '.
as §1

[5] = read-out: Collagen IV, COL4A1 (gene 1282); experiment: BSK_MyoF_CollagenIV: BioMAP Diversity Plus: MyoF Assay for Collagen IV Biomarker Activity (AID 2284247); details: primary human lung fibroblasts
Summary of the method: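 Collagen IV quantified by ELISA in human lung fibroblast cultures 24 h after chemical treatment, with DMSO as baseline. Parallel SRB staining (0.1% SRB after TCA fixation, 560 nm) flags overt cytotoxicity.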

[6] = CCTE_Mundy_HCI_hNP1_Casp3_7: CCTE's Caspase-Glo 3/7 Assay in human neuroprogenitor cells for Apoptosis, Mundy Lab (AID 2284240)
Summary of the method: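 Luminescent caspase-3/7 readout, 26.5 h post-dose, in human neural progenitor cells from WA09 embryonic stem cells. Cells grew 40–44 h at 37 °C, 5% CO2 before chemical addition. Activity analysed as signal increase over DMSO baseline.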

[7] = CCTE_Mundy_HCI_hNP1_CellTiter: CCTE's Cell Titer-Glo 2 Assay in human neuroprogenitor cells for Viability, Mundy Lab (AID 2284241; active = hit-call score of the fitted dose curve at least 0.9, where 1 is the maximum;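 as to AC50: a hit is a drop in ATP luminescence versus DMSO meaning reduced viability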)
Summary of the method: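 Viability read as luminescent ATP content (CellTiter-Glo, 30 min room temperature) twenty-four hours after dosing, relative to DMSO. Cells: WA09-derived hNP1 neuroprogenitors on poly-L-ornithine/laminin, plated 40 to 44 hours before chemical.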

[8] = CCTE_Mundy_HCI_Cortical_Synap_Neur_Matur_NeuronCount: CCTE's Synaptogenesis and Neurite Maturation Assay in rat cortical cells for Neuron Count, Mundy Lab (AID 2284242; active = hit-call score of the fitted dose curve at least 0.9, where 1 is the maximum;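 as to AC50: hits reduce neuron count versus DMSO baseline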)
Summary of the method: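 Neuron counts come from automated high-content imaging of Hoechst nuclei and MAP2/synaptophysin immunostaining at DIV 12, with loss of signal judged against DMSO. Cultures of rat cortical cells had glial growth arrested by AraC at DIV 5; chemical exposure began DIV 7.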

[9] = read-out: Monokine induced gamma interferon (MIG), CXCL9 (gene 4283); experiment: BSK_KF3CT_MIG: BioMAP Diversity Plus: KF3CT Assay for Monokine induced gamma interferon (MIG) Biomarker Activity (AID 2284248); details: primary human keratinocytes with fibroblasts
Summary of the method: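 MIG in dosed human skin co-cultures was measured by ELISA at 24 h, relative to DMSO.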

[10] = read-out: Vascular cell adhesion molecule 1 (VCAM1), VCAM1 (gene 7412); experiment: BSK_BF4T_VCAM1: BioMAP Diversity Plus: BF4T Assay for Vascular cell adhesion molecule 1 (VCAM1) Biomarker Activity (AID 2284249); details: primary human bronchial epithelial cells with fibroblasts
Description: BSK_BF4T is a cell-based, multiplexed-readout assay that uses bronchial epithelial cells and dermal fibroblasts, a human vascular primary cell, with measurements taken at 24 hours after chemical dosing in a microplate: 96-well plate.BSK_BF4T_VCAM1 is an assay component measured in the BSK_BF4T assay. It measures VCAM-1 antibody related to regulation of gene expression using ELISA technology.Data from the assay component BSK_BF4T_VCAM1 was analyzed at the endpoint, BSK_BF4T_VCAM1, in the positive analysis fitting direction relative to DMSO as the negative control and baseline of activity. Using a type of binding reporter, gain or loss-of-signal activity can be used to understand protein changes. To generalize the intended target to other relatable targets, this assay endpoint is annotated to the 'cell adhesion molecules' intended target family, where the subfamily is 'Immunoglobulin CAM'.
as §1

Measured: AC50

CCCCCCCCCCCCCC[N+](C)(C)C
active: [1] 2.26 µM | [2] 2.31 µM | [3] 1.67 µM | [4] 4.65 µM | [5] 5.43 µM

CC#C[C@]1(O)CC[C@H]2[C@@H]3CCC4=CC(=O)CCC4=C3[C@@H](c3ccc(N(C)C)cc3)C[C@@]21C
active: [6] 13.5 µM and 18.4 µM | [7] 27.4 µM and 21.6 µM | [8] 22.9 µM and 25.2 µM

FC(F)(I)C(F)(F)C(F)(F)C(F)(F)C(F)(F)C(F)(F)I
active: [4] 8.27 µM [middle of 5 runs] | [9] 9.38 µM [middle of 5 runs] | [10] 6.79 µM [middle of 5 runs]
inactive: [5]

CN1CCC[C@H]1c1cccnc1
inactive: [6]

CC1=C(/C=C/C(C)=C/C=C/C(C)=C/C(=O)O)C(C)(C)CCC1
inactive: [6] | [8]

C=C(C)C(=O)OCCC(F)(F)C(F)(F)C(F)(F)C(F)(F)C(F)(F)C(F)(F)F
not listed: [8]
inactive: all other assays above

C[C@@H]1C[C@H]2[C@@H]3CCC4=CC(=O)C=C[C@]4(C)[C@@]3(F)[C@@H](O)C[C@]2(C)[C@@]1(O)C(=O)COP(=O)(O)O
active: [1] 0.277 µM | [2] 0.267 µM | [3] 807 nM and 148 nM
inactive: [1] | [2] | [4] | [5] | [9] | [10]

NCC(F)(F)C(F)(F)C(F)(F)C(F)(F)C(F)(F)C(F)(F)C(F)(F)F
not listed: [6] | [7] | [8]
inactive: all other assays above

OCCC(F)(F)C(F)(F)C(F)(F)C(F)(F)C(F)(F)C(F)(F)F
active: [1] 5.95 µM
inactive: [6] | [1] | [2] | [3] | [4] | [5] | [9] | [10]

OCCC(F)(F)C(F)(F)C(F)(F)C(F)(F)C(F)(F)C(F)(F)C(F)(F)C(F)(F)F
active: [1] 22.9 µM and 36.3 µM | [2] 14.6 µM and 15.1 µM | [3] 23.6 µM and 28.4 µM | [4] 17.4 µM and 10.7 µM | [9] 21.4 µM and 23.7 µM | [10] 8.57 µM and 8 µM
inactive: [6] | [7] | [5]
